In the supplement of paper PMC12282887:
± gives the standard deviation of the averaged measurements.

What was measured:
Assay in all cases: promoter activity interaction Z-score (Lux/OD deviation from empty-vector control); higher = stronger promoter induction by the compound
[1] = tested on: E. coli BW25113 acrABp lux reporter
How it was run: (§1)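 E. coli BW25113 (wild type or marA, soxS or rob deletion) carrying low-copy luxCDABE promoter reporters grew in 40 µl LB Lennox in 384-well plates at 37°C. Each compound was tested at four 1:2 dilutions in biological duplicates. OD600 and luminescence were read every 30 min for 12 h. Areas were taken over 0–8 h (wild type) or 1–9 h (mutants), and wells below 10% of median growth area were removed. The score is the Z-transformed residual of growth-normalised luminescence fitted against the empty-vector control.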

[2] = tested on: E. coli BW25113 marRABp lux reporter
How it was run: as §1

[3] = tested on: E. coli BW25113 micFp lux reporter
How it was run: as §1

[4] = tested on: E. coli BW25113 ompFp lux reporter
How it was run: as §1

[5] = tested on: E. coli BW25113 robp lux reporter
How it was run: as §1

[6] = tested on: E. coli BW25113 soxSp lux reporter
How it was run: as §1

[7] = tested on: E. coli BW25113 tolCp lux reporter
How it was run: as §1

[8] = 0.02 µg/ml, genetic background: wild type
[9] = 0.02 µg/ml, genetic background: ΔmarA
[10] = 0.02 µg/ml, genetic background: Δrob
[11] = 0.02 µg/ml, genetic background: ΔsoxS
[12] = 0.04 µg/ml, genetic background: wild type
[13] = 0.04 µg/ml, genetic background: ΔmarA
[14] = 0.04 µg/ml, genetic background: Δrob
[15] = 0.04 µg/ml, genetic background: ΔsoxS
[16] = 0.079 µg/ml, genetic background: wild type
[17] = 0.079 µg/ml, genetic background: ΔmarA
[18] = 0.079 µg/ml, genetic background: Δrob
[19] = 0.079 µg/ml, genetic background: ΔsoxS
[20] = 0.16 µg/ml, genetic background: wild type
[21] = 0.16 µg/ml, genetic background: ΔmarA
[22] = 0.16 µg/ml, genetic background: Δrob
[23] = 0.16 µg/ml, genetic background: ΔsoxS

## C[C@@H](O)[C@H]1C(=O)N2C(C(=O)O)=C(SCCNC=N)C[C@H]12 [Imipenem]
[1]; [8]
  promoter activity interaction Z-score: 0.313 ± 0.12
[1]; [9]
  promoter activity interaction Z-score: 1.28 ± 1.8
[1]; [10]
  promoter activity interaction Z-score: 0.353 ± 0.18
[1]; [11]
  promoter activity interaction Z-score: 0.0665 ± 0.11
[1]; [12]
  promoter activity interaction Z-score: 0.296 ± 0.28
[1]; [13]
  promoter activity interaction Z-score: 0.881 ± 0.37
[1]; [14]
  promoter activity interaction Z-score: 0.492 ± 0.11
[1]; [15]
  promoter activity interaction Z-score: -0.0993 ± 0.31
[1]; [16]
  promoter activity interaction Z-score: 0.282 ± 0.4
[1]; [17]
  promoter activity interaction Z-score: -0.701 ± 0.22
[1]; [18]
  promoter activity interaction Z-score: 0.209 ± 0.086
[1]; [19]
  promoter activity interaction Z-score: 0.325 ± 0.52
[1]; [20]
  promoter activity interaction Z-score: 0.0724 ± 0.69
[1]; [21]
  promoter activity interaction Z-score: -0.226 ± 0.46
[1]; [22]
  promoter activity interaction Z-score: 0.107 ± 0.094
[1]; [23]
  promoter activity interaction Z-score: 0.865 ± 0.24
[2]; [8]
  promoter activity interaction Z-score: 0.316 ± 0.21
[2]; [9]
  promoter activity interaction Z-score: 0.592 ± 0.32
[2]; [10]
  promoter activity interaction Z-score: 0.0424 ± 0.11
[2]; [11]
  promoter activity interaction Z-score: 0.106 ± 0.074
[2]; [12]
  promoter activity interaction Z-score: 0.381 ± 0.44
[2]; [13]
  promoter activity interaction Z-score: 0.269 ± 0.79
[2]; [14]
  promoter activity interaction Z-score: -0.0178 ± 0.16
[2]; [15]
  promoter activity interaction Z-score: 0.0651 ± 0.041
[2]; [16]
  promoter activity interaction Z-score: 0.087 ± 0.15
[2]; [17]
  promoter activity interaction Z-score: -0.0931 ± 0.047
[2]; [18]
  promoter activity interaction Z-score: 0.0397 ± 0.03
[2]; [19]
  promoter activity interaction Z-score: 0.0374 ± 0.049
[2]; [20]
  promoter activity interaction Z-score: 0.129 ± 0.28
[2]; [21]
  promoter activity interaction Z-score: -0.0426 ± 0.31
[2]; [22]
  promoter activity interaction Z-score: -0.0898 ± 0.17
[2]; [23]
  promoter activity interaction Z-score: 0.217 ± 0.23
[3]; [8]
  promoter activity interaction Z-score: -0.142 ± 0.16
[3]; [9]
  promoter activity interaction Z-score: 0.0296 ± 0.051
[3]; [10]
  promoter activity interaction Z-score: -0.0038 ± 0.09
[3]; [11]
  promoter activity interaction Z-score: -0.119 ± 0.17
[3]; [12]
  promoter activity interaction Z-score: 0.0424 ± 0.3
[3]; [13]
  promoter activity interaction Z-score: 0.0155 ± 0.0044
[3]; [14]
  promoter activity interaction Z-score: 0.104 ± 0.069
[3]; [15]
  promoter activity interaction Z-score: -0.24 ± 0.14
[3]; [16]
  promoter activity interaction Z-score: -0.145 ± 0.082
[3]; [17]
  promoter activity interaction Z-score: -0.07 ± 0.02
[3]; [18]
  promoter activity interaction Z-score: -0.0557 ± 0.0065
[3]; [19]
  promoter activity interaction Z-score: 0.206 ± 0.3
[3]; [20]
  promoter activity interaction Z-score: -0.0706 ± 0.42
[3]; [21]
  promoter activity interaction Z-score: -0.131 ± 0.072
[3]; [22]
  promoter activity interaction Z-score: -0.0161 ± 0.083
[3]; [23]
  promoter activity interaction Z-score: 0.512 ± 0.49
[4]; [8]
  promoter activity interaction Z-score: 0.592 ± 0.022
[4]; [9]
  promoter activity interaction Z-score: 0.885 ± 0.097
[4]; [10]
  promoter activity interaction Z-score: 0.602 ± 0.084
[4]; [11]
  promoter activity interaction Z-score: 0.271 ± 0.35
[4]; [12]
  promoter activity interaction Z-score: 0.679 ± 0.22
[4]; [13]
  promoter activity interaction Z-score: 0.662 ± 0.21
[4]; [14]
  promoter activity interaction Z-score: 0.743 ± 0.19
[4]; [15]
  promoter activity interaction Z-score: 0.276 ± 0.85
[4]; [16]
  promoter activity interaction Z-score: 0.372 ± 0.28
[4]; [17]
  promoter activity interaction Z-score: 0.257 ± 0.3
[4]; [18]
  promoter activity interaction Z-score: 0.789 ± 0.66
[4]; [19]
  promoter activity interaction Z-score: 0.142 ± 0.038
[4]; [20]
  promoter activity interaction Z-score: 0.851 ± 0.33
[4]; [21]
  promoter activity interaction Z-score: 1.19 ± 0.16
[4]; [22]
  promoter activity interaction Z-score: 1.34 ± 0.058
[4]; [23]
  promoter activity interaction Z-score: 1.39 ± 0.5
[5]; [8]
  promoter activity interaction Z-score: 0.863 ± 0.1
[5]; [9]
  promoter activity interaction Z-score: 1.42 ± 0.61
[5]; [10]
  promoter activity interaction Z-score: 1.13 ± 0.1
[5]; [11]
  promoter activity interaction Z-score: 0.38 ± 1.6
[5]; [12]
  promoter activity interaction Z-score: 1.42 ± 0.9
[5]; [13]
  promoter activity interaction Z-score: 0.964 ± 0.54
[5]; [14]
  promoter activity interaction Z-score: 0.862 ± 0.23
[5]; [15]
  promoter activity interaction Z-score: -0.648 ± 0.39
[5]; [16]
  promoter activity interaction Z-score: 0.399 ± 0.46
[5]; [17]
  promoter activity interaction Z-score: -0.467 ± 0.12
[5]; [18]
  promoter activity interaction Z-score: -0.0634 ± 0.12
[5]; [19]
  promoter activity interaction Z-score: 0.149 ± 0.0074
[5]; [20]
  promoter activity interaction Z-score: 0.582 ± 0.12
[5]; [21]
  promoter activity interaction Z-score: -0.0297 ± 0.2
[5]; [22]
  promoter activity interaction Z-score: 0.845 ± 0.3
[5]; [23]
  promoter activity interaction Z-score: 0.155 ± 0.23
[6]; [8]
  promoter activity interaction Z-score: 0.0906 ± 0.0094
[6]; [9]
  promoter activity interaction Z-score: -0.0591 ± 0.084
[6]; [10]
  promoter activity interaction Z-score: 0.0225 ± 0.12
[6]; [11]
  promoter activity interaction Z-score: -0.179 ± 0.12
[6]; [12]
  promoter activity interaction Z-score: 0.124 ± 0.076
[6]; [13]
  promoter activity interaction Z-score: 0.161 ± 0.03
[6]; [14]
  promoter activity interaction Z-score: 0.187 ± 0.23
[6]; [15]
  promoter activity interaction Z-score: -0.163 ± 0.26
[6]; [16]
  promoter activity interaction Z-score: 0.146 ± 0.15
[6]; [17]
  promoter activity interaction Z-score: -0.0799 ± 0.11
[6]; [18]
  promoter activity interaction Z-score: -0.00226 ± 0.029
[6]; [19]
  promoter activity interaction Z-score: 0.121 ± 0.18
[6]; [20]
  promoter activity interaction Z-score: 0.0824 ± 0.27
[6]; [21]
  promoter activity interaction Z-score: -0.0185 ± 0.033
[6]; [22]
  promoter activity interaction Z-score: -0.0171 ± 0.17
[6]; [23]
  promoter activity interaction Z-score: 0.177 ± 0.52
[7]; [8]
  promoter activity interaction Z-score: 0.541 ± 0.2
[7]; [9]
  promoter activity interaction Z-score: 0.817 ± 0.21
[7]; [10]
  promoter activity interaction Z-score: -0.144 ± 0.41
[7]; [11]
  promoter activity interaction Z-score: -0.241 ± 0.51
[7]; [12]
  promoter activity interaction Z-score: 0.146 ± 1.3
[7]; [13]
  promoter activity interaction Z-score: 0.917 ± 0.58
[7]; [14]
  promoter activity interaction Z-score: 1.47 ± 0.4
[7]; [15]
  promoter activity interaction Z-score: -1.38 ± 0.5
[7]; [16]
  promoter activity interaction Z-score: 0.00539 ± 0.13
[7]; [17]
  promoter activity interaction Z-score: -0.369 ± 0.35
[7]; [18]
  promoter activity interaction Z-score: 0.295 ± 0.094
[7]; [19]
  promoter activity interaction Z-score: -0.148 ± 0.41
[7]; [20]
  promoter activity interaction Z-score: -0.803 ± 0.044
[7]; [21]
  promoter activity interaction Z-score: 0.117 ± 0.52
[7]; [22]
  promoter activity interaction Z-score: 0.323 ± 0.18
[7]; [23]
  promoter activity interaction Z-score: 0.105 ± 0.88
